We go through ten compounds from PubChem BioAssay (Tox21).

Records with an inconclusive call do not appear. A number with no mark means an inactive call. Calls of active or inactive are those of the source. Unless noted, calls follow the shape of the full dose curve.

The nature of assay [1]: qHTS assay to identify small molecule antagonists of the peroxisome proliferator-activated receptor delta (PPARd) signaling pathway - cell viability counter screen (AID 743213; active = well fitted curve in the direction sought with a large enough effect in the repeat runs; an effect the other way counts as inactive or inconclusive; also: nearly all actives have a fitted effect of over 50% in size). The gist of the method:
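Luminescence from CellTiter-Glo, added after the bla read and incubated 30 min at room temperature, gives viability of HEK293H PPARd-bla cells exposed to compounds for 17 h at 37 C with 300 nM L165041.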
A general note: qHTS replaces the single test concentration by a dilution series.

Assay [2] is described as follows: qHTS assay to identify small molecule agonists of the farnesoid-X-receptor (FXR) signaling pathway - cell viability counter screen (AID 743218; active = well fitted curve in the direction sought with a large enough effect in the repeat runs; an effect the other way counts as inactive or inconclusive; also: nearly all actives have a fitted effect of over 45% in size). The method, boiled down: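 HEK 293T FXR-bla cells; 5 h pre-incubation, 16 h compound exposure at 37 C; LiveBLAzer substrate 2 h RT, then CellTiter-Glo 30 min RT, luminescence.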
Assay [3] can be described thus: qHTS assay to identify small molecule antagonists of the farnesoid-X-receptor (FXR) signaling pathway - cell viability counter screen (AID 743221; active = well fitted cell-killing curve with a large enough effect in the repeat runs, not every such curve was filed as active; also: nearly all actives have a fitted effect of over 50% in size). The method, boiled down:
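Compound effects on cell number were measured as CellTiter-Glo luminescence in HEK 293T cells expressing FXR-UAS-bla, after 16 h at 37 C with 50 uM CDCA (final).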

A short description of assay [4]: qHTS assay to identify small molecule agonists of the vitamin D receptor (VDR) signaling pathway - cell viability counter screen (AID 743224; active = well fitted curve in the direction sought with a large enough effect in the repeat runs; an effect the other way counts as inactive or inconclusive; also: series mostly up to about 63 µM; nearly all actives have a fitted effect of over 50% in size). The gist of the method:
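Luminescence from CellTiter-Glo, read after 30 min at room temperature, reports viability of VDR-bla cells treated with compounds for 16 h at 37C in the wells used for the beta-lactamase FRET read.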

Assay [5] in a line: qHTS assay to identify small molecule antagonists of the vitamin D receptor (VDR) signaling pathway - cell viability counter screen (AID 743225; active = well fitted curve in the direction sought with a large enough effect in the repeat runs; an effect the other way counts as inactive or inconclusive; also: nearly all actives have a fitted effect of over 50% in size). The gist of the method:
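In this counter screen, VDR-bla HEK 293T cells receive test compound plus 3 nM final calcitriol for 16 h at 37C. Room-temperature steps of 2 h with the beta-lactamase substrate, then 30 min with CellTiter-Glo, precede the luminescence read.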

Assay [6] is described as follows: qHTS assay to identify small molecule agonists of the NFkB signaling pathway - cell viability counter screen (AID 1159515). Also: series mostly up to about 61 µM; nearly all actives have a fitted effect of over 55% in size. The gist of the method:
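Luminescence from CellTiter-Glo (30 min, room temperature) gives viability, measured in the same wells as the beta-lactamase reporter read. Cells were NFkB-bla ME-180, 2,000 per well, treated 5 hr with compounds.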

Assay [7] can be described thus: qHTS assay to identify small molecule agonists of the endoplasmic reticulum stress response signaling pathway (AID 1159516; active = well fitted activation curve with a large enough effect in the signal ratio in the repeat runs, not every such curve was filed as active; the % refers to the signal ratio; also: potency is read from the fitted curve at half-maximal effect). The method, boiled down: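 Read-out is beta-lactamase cleavage of a FRET substrate (405 nm excitation; 460 and 530 nm emissions) in ESRE-bla HeLa cells after a 5 hr compound exposure at 37 C. Substrate incubation ran 2 hr at room temperature.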

Assay [8] can be described thus: qHTS assay to identify small molecule agonists of the endoplasmic reticulum stress response signaling pathway - cell viability counter screen (AID 1159517). The gist of the method:
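Counter-screen wells were identical to the reporter wells. Cells were plated at 1,500 per well and dosed for 5 hr, then read for luminescence 30 min after CellTiter-Glo addition.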

Assay [9] can be described thus: qHTS assay to identify small molecule antagonists of the retinoid-related orphan receptor gamma (ROR-gamma) signaling pathway - cell viability counter screen (AID 1159520; active = well fitted curve in the direction sought with a large enough effect in the repeat runs; an effect the other way counts as inactive or inconclusive; also: nearly all actives have a fitted effect of over 50% in size). The gist of the method: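 Tet-on ROR gamma CHO cells were given compounds for 2 hr, then doxycycline hyclate at 1 uM final, and incubated 16 hr at 37 C. Viability was measured as ATP content by CellTiter-Glo luminescence.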

A short description of assay [10]: qHTS assay to identify small molecule agonists of the AP-1 signaling pathway - cell viability counter screen (AID 1159525). Also: nearly all actives have a fitted effect of over 55% in size. The method, boiled down:
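AP-1-bla ME-180 cells in Opti-MEM with 0.5% dialyzed FBS, compound exposure 5 h at 37 C in 15-point titration. Viability read in the same wells as ATP content by CellTiter-Glo luminescence, normalised to tetra-n-octylammonium bromide and DMSO controls.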

A short description of assay [11]: qHTS assay to identify small molecule agonists of the AP-1 signaling pathway (AID 1159526).
Assay [12] addresses Retinoic acid receptor RXR-alpha (Homo sapiens) (UniProt P19793). The assay can be described thus: qHTS assay to identify small molecule agonists of the RXR signaling pathway (AID 1159527). Also: nearly all actives have a fitted effect of over 35% in size. Also: potency is read from the fitted curve at half-maximal effect. The method, boiled down:
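Fluorescence ratio readout (460 vs 530 nm) from GeneBLAzer RXR-alpha HEK 293T cells after 16 hr compound treatment; cells seeded 5 hr beforehand in low-serum, charcoal-stripped medium.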

A short description of assay [13]: qHTS assay to identify small molecule agonists of the peroxisome proliferator-activated receptor delta (PPARd) signaling pathway - cell viability counter screen (AID 743211; active = well fitted curve in the direction sought with a large enough effect in the repeat runs; an effect the other way counts as inactive or inconclusive; also: nearly all actives have a fitted effect of over 55% in size). The gist of the method: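 Following 5 h plating at 37 C and 5% CO2, PPARd UAS-bla HEK293H cells took up test compounds for 17 h. Viability was quantified by luminescence 30 min after CellTiter-Glo addition at room temperature.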

For assay [14], the target named is Peroxisome proliferator-activated receptor delta (Homo sapiens) (UniProt Q03181). Nature of the assay: qHTS assay to identify small molecule agonists of the peroxisome proliferator-activated receptor delta (PPARd) signaling pathway (AID 743212). Also: potency is read from the fitted curve at half-maximal effect. The gist of the method: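 Quantitative high-throughput agonist screen in a HEK293H beta-lactamase reporter line under UAS control. Compounds in DMSO, at 37 C. Fluorescence read after 2 h with FRET substrate at room temperature.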
Sequence of Peroxisome proliferator-activated receptor delta (Homo sapiens) (Q03181 whole entry, looked up): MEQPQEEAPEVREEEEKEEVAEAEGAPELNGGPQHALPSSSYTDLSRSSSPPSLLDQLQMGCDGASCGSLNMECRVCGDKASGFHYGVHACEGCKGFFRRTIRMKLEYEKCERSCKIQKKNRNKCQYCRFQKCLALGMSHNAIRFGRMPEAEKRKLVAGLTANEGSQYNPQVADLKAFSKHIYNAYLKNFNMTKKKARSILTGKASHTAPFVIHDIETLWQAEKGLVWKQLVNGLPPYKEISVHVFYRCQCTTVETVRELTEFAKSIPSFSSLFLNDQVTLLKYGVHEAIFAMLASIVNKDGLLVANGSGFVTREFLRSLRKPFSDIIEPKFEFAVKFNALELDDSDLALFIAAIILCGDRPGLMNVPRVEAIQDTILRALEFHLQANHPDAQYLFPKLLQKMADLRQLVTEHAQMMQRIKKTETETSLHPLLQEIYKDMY

The target in assay [15] is Bile acid receptor (Homo sapiens) (UniProt Q96RI1). Nature of the assay: qHTS assay to identify small molecule antagonists of the farnesoid-X-receptor (FXR) signaling pathway (AID 743217; active = well fitted inhibition curve with a large enough effect in the signal ratio in the repeat runs, not every such curve was filed as active; the % refers to the signal ratio). The method, boiled down:
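HEK 293T FXR-UAS-bla, 5000 cells/well; compound + CDCA 50 uM final; 16 h, 37 °C; B/G FRET substrate 2 h RT; fluorescence.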

Assay [16] has as its target Vitamin D3 receptor (Homo sapiens) (UniProt P11473). The assay can be described thus: qHTS assay to identify small molecule agonists of the vitamin D receptor (VDR) signaling pathway (AID 743222). Also: potency is read from the fitted curve at half-maximal effect. The method, boiled down: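 VDR-bla cells, 2,000/well; 4 h preincubation 37C; cpd (DMSO) 16 h; LiveBLAzer B/G substrate 2 h RT; fluorescence intensity read.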
Assay [17] concerns the target Peroxisome proliferator-activated receptor delta (Homo sapiens) (UniProt Q03181). The assay can be described thus: qHTS assay to identify small molecule antagonists of the peroxisome proliferator-activated receptor delta (PPARd) signaling pathway (AID 743215; active = well fitted inhibition curve with a large enough effect in the signal ratio in the repeat runs, not every such curve was filed as active; the % refers to the signal ratio;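 also: cells stimulated with agonist L165041 at 300 nM final during compound exposure; series mostly up to about 62 µM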). The method, boiled down:
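Read-out is beta-lactamase FRET fluorescence, measured 2 h after substrate addition at room temperature. Beforehand, UAS-bla HEK293H cells carrying the PPARd reporter were exposed to compounds with L165041 at 300 nM final for 17 h at 37 C.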

Assay [18] deals with Bile acid receptor (Homo sapiens) (UniProt Q96RI1). Nature of the assay: qHTS assay to identify small molecule agonists of the farnesoid-X-receptor (FXR) signaling pathway (AID 743220; active = well fitted activation curve with a large enough effect in the signal ratio in the repeat runs, not every such curve was filed as active; the % refers to the signal ratio). The method, boiled down:
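Beta-lactamase reporter under UAS control in GeneBLAzer FXR HEK 293T cells (5000/well) measured with LiveBLAzer FRET substrate after 2 h at room temperature. Compound exposure lasted 16 h at 37C.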

For assay [19], the target named is Vitamin D3 receptor (Homo sapiens) (UniProt P11473). Nature of the assay: qHTS assay to identify small molecule antagonists of the vitamin D receptor (VDR) signaling pathway (AID 743223; active = well fitted inhibition curve with a large enough effect in the signal ratio in the repeat runs, not every such curve was filed as active; the % refers to the signal ratio). The gist of the method: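 Beta-lactamase activity in VDR-bla cells is measured by FRET substrate fluorescence (2 h, room temperature) after cells spend 16 h at 37C with test compound and 3 nM final 1alpha,25-dihydroxyvitamin D3.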
Sequence of Vitamin D3 receptor (Homo sapiens) (P11473 whole entry, looked up): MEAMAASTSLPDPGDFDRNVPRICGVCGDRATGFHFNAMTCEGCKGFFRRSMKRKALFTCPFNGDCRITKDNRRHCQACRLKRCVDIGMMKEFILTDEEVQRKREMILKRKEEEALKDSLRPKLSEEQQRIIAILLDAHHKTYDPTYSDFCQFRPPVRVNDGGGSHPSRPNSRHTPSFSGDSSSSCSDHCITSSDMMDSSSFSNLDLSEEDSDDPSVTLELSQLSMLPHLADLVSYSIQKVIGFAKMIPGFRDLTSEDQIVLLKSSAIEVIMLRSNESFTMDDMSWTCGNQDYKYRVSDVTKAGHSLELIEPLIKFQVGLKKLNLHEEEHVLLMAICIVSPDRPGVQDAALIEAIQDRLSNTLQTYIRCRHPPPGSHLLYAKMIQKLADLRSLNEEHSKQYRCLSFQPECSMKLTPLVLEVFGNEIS

Sequence of Retinoic acid receptor RXR-alpha (Homo sapiens) (P19793 whole entry, looked up): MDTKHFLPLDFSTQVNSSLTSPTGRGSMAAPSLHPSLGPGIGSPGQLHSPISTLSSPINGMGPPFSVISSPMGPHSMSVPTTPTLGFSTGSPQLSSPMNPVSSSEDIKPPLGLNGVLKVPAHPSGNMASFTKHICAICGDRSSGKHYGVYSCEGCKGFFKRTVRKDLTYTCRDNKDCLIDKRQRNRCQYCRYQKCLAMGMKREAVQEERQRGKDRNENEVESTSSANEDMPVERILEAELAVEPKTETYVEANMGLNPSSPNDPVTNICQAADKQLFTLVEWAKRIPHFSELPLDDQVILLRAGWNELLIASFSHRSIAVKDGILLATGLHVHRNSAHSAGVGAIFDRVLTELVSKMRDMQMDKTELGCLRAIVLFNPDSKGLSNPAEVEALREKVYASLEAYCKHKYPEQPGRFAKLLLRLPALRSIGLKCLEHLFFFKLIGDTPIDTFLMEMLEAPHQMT
Sequence of Bile acid receptor (Homo sapiens) (Q96RI1 whole entry, looked up): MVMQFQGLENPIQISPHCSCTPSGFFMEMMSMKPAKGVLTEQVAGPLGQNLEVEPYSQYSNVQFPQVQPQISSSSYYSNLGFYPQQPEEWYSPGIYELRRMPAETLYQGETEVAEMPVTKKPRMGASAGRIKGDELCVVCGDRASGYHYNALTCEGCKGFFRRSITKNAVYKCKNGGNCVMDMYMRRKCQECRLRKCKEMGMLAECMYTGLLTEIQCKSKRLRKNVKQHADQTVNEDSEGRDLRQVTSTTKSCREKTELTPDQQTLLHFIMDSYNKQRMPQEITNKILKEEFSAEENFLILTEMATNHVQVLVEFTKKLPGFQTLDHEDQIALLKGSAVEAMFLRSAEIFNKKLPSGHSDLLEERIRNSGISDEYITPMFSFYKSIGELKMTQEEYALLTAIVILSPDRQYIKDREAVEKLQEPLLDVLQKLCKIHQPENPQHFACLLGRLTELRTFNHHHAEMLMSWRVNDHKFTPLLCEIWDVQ

`CC(=O)[O-].CC(=O)[O-].O.O.[Zn+2]`: the Potency result in assay [1], in assay [2], in assay [3], in [4], in assay [5] and in assay [6] was “inactive” in each case. Besides, the Potency result in assay [7], in assay [8], in assay [9], in assay [10], in [11] and in assay [12] was “inactive” throughout.
Consider `CCCN`, for which the Potency result in assay [13], in assay [1], in assay [3], in assay [4], in assay [5] and in assay [6] was “inactive” in each case. Moreover, the Potency result in assay [7], in assay [8], in assay [9], in assay [10] and in [11] was “inactive” each time.
Turning to `CC(=O)O.CC(=O)O.CC(=O)O.CC(=O)O.CC(=O)O.CC(=O)O.CC(=O)O.O.O.[Cr].[Cr].[Cr]`, the Potency result in assay [13], in assay [3], in assay [4], in [5], in assay [6] and in assay [7] was “inactive” throughout. In addition, the Potency result in [8], in assay [9], in [10], in assay [11] and in [12] was “inactive” throughout.
As to `c1csc(-c2ccc(-c3cccs3)s2)c1`, the Potency entry in assay [13], in assay [15], in assay [2], in [3], in [4] and in assay [5] was “inactive” in each case. For the same compound, the Potency result in assay [6], in assay [8], in assay [9] and in assay [10] was “inactive” each time. For the same compound, the Potency is 43.6 µM (active) in assay [14], 24.5 µM (active) in assay [16], 49 µM (active) in assay [7] and 21.9 µM (active) in assay [12].
Turning to `C=CCOC(=O)c1ccccc1N`, the Potency result in [13], in assay [14], in assay [1], in assay [17], in [2] and in assay [16] was “inactive” each time. For the same compound, the Potency entry in assay [4], in assay [5], in [6], in [7], in assay [8] and in assay [9] was “inactive” each time. For the same compound, the Potency entry in assay [10] and in assay [11] was “inactive” each time.
Regarding `CCCCN(CCCC)C(=S)S`, the Potency result in [13], in assay [1], in [2], in assay [3], in assay [16] and in [4] was “inactive” in each case. In addition, the Potency entry in assay [5], in assay [6], in [7], in [8], in [9] and in [10] was “inactive” each time. For the same compound, in assay [12], the Potency result is “inactive”.
`O=C(Cl)c1ccccc1F`: the Potency entry in [13], in assay [14], in assay [1], in [17], in assay [15] and in assay [18] was “inactive” in each case. Also, the Potency entry in [3], in assay [16], in [19], in assay [4], in assay [5] and in assay [6] was “inactive” in each case. Besides, the Potency entry in [7], in assay [8], in [9], in assay [10] and in [11] was “inactive” throughout.
Turning to `O=P(Cl)(Cl)Cl`, the Potency result in [13], in assay [17], in assay [2], in assay [3], in [4] and in assay [5] was “inactive” in each case. Moreover, the Potency entry in [6], in assay [7], in [8], in assay [9], in assay [10] and in assay [11] was “inactive” each time. In [12], the Potency entry is “inactive”.
Regarding `O=[N+]([O-])[O-].[Tl+]`, the Potency entry in [2], in assay [5], in [6], in assay [7], in assay [8] and in [9] was “inactive” in each case. For the same compound, the Potency entry in assay [10], in [11] and in [12] was “inactive” in each case.
As for `c1ccc2nc(N3CCNCC3)ccc2c1`, the Potency result in assay [19], in assay [4], in assay [5], in [6], in [7] and in assay [8] was “inactive” throughout. The Potency entry in assay [9], in [10] and in assay [11] was “inactive” throughout.
